Source: PubChem BioAssay
For some of these results: Potency and affinity values are given separately. The source made the active and inactive calls. Unless noted, no cut-off is given here; in the data, nearly all actives have IC50 up to about 0.98 µM.

Test system: not listed separately
Assay: inhibition of 3D7 malaria parasite growth – strain 3D7 (AID 2306; call rule not given here;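 note: 0% = DMSO wells and 100% = chloroquine plus artemisinin control wells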)
Details: P. falciparum 3D7 erythrocytic growth, LDH absorbance, 72 h; at 2 µM; active compounds read high

Growth inhibition, active:
Cc1ccc2nc(Nc3ccc(Nc4nc5ccc(C)cc5[nH]4)c(C)c3)[nH]c2c1 99%
Cc1cc(N2CCOCC2)nc2ccc(NC(=O)c3cccc([N+](=O)[O-])c3)cc12 97%
Cc1cc(C2CCN(CCCCNC(=O)c3ccc(NC(=O)c4ccc(Cl)cc4)cc3)CC2)c(C)cc1OCc1ccncc1 100%
N#Cc1ccc(C=Cc2nccc3c2[nH]c2ccccc23)cc1 97%
Cc1ccc(F)cc1-c1cc(N2CCCN(C(=O)c3ccc(Br)o3)CC2)ncn1 94%
CS(=O)(=O)c1cc2c(Nc3ccc(N4CCOCC4)cc3)c(C(N)=O)cnc2cc1Br 101%
Cc1ccc(Cn2ncc(N3CCC(N)CC3)c(Cl)c2=O)cc1NC(=O)Nc1ccc(-c2ccccc2)cc1 90%
COc1ccc(C=C2SC(=O)NC2=Nc2ccccc2)c(OC)c1 91%
Cc1nnsc1C(=O)Nc1ccc(-c2ccc(-c3nc4ccccc4[nH]3)s2)cc1 92%
C=CCc1cc(Br)ccc1OCCCON1C(N)=NC(N)=NC1(C)C 95%
CCOc1c(OC)ccc2c1CCN(CCN1CCC(CNC(=O)c3ccc(-c4ccc(C(F)(F)F)cc4)cc3)CC1)C2 102%
C(=N\Nc1nccc2sc(-c3cccnc3)cc12)/c1ccncc1 101%
O=C(C=Cc1ccc(Cl)c(Cl)c1)NCCCCCN1CCCC(CCCNS(=O)(=O)c2ccc(Br)cc2)C1 (stereo not drawn) 88%
COc1cc(OCCCN(C)Cc2ccc(OC)c(OC)c2)ccc1NC(=O)c1cccc2c(=O)c3cccc(F)c3[nH]c12 94%
Cc1ccc(NC(=O)NC2CCN(CCCCCNC(=O)[C@@H]3C[C@H]3c3ccc(Cl)c(Cl)c3)CC2)cc1 101%
CN(C)S(=O)(=O)c1cc(-c2ccc3nccc(-c4cccc(S(N)(=O)=O)c4)c3c2)cnc1N 100%
O=S(=O)(c1cc(Cl)ccc1Cl)N1CCCCC(c2ccc(C(F)(F)F)cc2)=N1 87%
Oc1cccc(-c2nc(-c3ccccc3)c(-c3ccc(Oc4ccc(-c5[nH]c(-c6cccc(O)c6)nc5-c5ccccc5)cc4)cc3)[nH]2)c1 91%

Target: Calcium-dependent protein kinase 1 (Plasmodium falciparum (isolate 3D7)) (UniProt P62344)
Sequence (P62344 whole entry, looked up): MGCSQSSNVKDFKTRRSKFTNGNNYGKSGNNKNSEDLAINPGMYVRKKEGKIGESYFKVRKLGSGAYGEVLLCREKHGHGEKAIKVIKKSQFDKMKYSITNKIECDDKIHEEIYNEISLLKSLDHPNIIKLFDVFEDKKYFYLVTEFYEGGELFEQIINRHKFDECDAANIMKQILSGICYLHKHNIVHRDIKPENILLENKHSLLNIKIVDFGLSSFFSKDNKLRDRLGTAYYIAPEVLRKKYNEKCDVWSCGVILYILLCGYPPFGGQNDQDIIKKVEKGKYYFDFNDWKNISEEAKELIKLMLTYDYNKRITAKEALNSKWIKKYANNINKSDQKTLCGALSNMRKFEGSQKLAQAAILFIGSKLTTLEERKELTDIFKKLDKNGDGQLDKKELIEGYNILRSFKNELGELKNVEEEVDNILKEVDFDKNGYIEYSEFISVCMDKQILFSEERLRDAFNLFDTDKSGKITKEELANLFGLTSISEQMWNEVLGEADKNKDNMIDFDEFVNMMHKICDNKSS
Assay: PfCDPK1 kinase inhibitors, biochemical, TCAMS library (AID 1159585);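 note: inhibitors leave more ATP so luminescence rises with inhibition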
Details: recombinant PfCDPK1, Kinase-Glo ATP depletion luminescence

outcome, inactive:
COc1cc(NC(=O)c2sc(-c3ccc(Cl)cc3)cc2NC(=O)c2cccc(N(C)C)c2)ccc1OCCN1CCCC1
O=C(Nc1ccc(F)c([N+](=O)[O-])c1)Nc1cc(C(F)(F)F)ccc1Cl
COc1cc(CN2CCC(C(=O)Nc3ccc(-c4cccc(C)c4)cc3)CC2)ccc1O
CN1CCN(c2ccnc3ccc(NC(=O)N(C)c4ccc(Cl)c(Cl)c4)cc23)CC1
CCCCc1ccc(C(=O)Nc2ccc3nc(N4CCN(C)CC4)cc(C)c3c2)cc1
Cc1cc2nc(/N=C(\N)NC(=O)NC3CCCCC3)nc(C)c2cc1C
CC(C)N1CCN(C(CN2CCN(CCCOc3ccc(-c4ccccc4)cc3)CC2)c2ccc(F)cc2)CC1 (stereo not drawn)
COc1cc2nc(N(C)C)nc(Nc3ccc(OCc4ccccc4)cc3)c2cc1OC
COc1ccccc1-c1cc(C(=O)N2CCN(S(=O)(=O)c3ccc(C)cc3)CC2)[nH]n1
Cc1noc(C)c1-c1cccc(CNCc2cccc(-c3ccc(-c4nc5ccccc5[nH]4)s3)c2)c1
CNC(=O)NC1=NC(C)(C)N(OCc2ccc(Cl)c(Cl)c2)C(NC(=O)NC)=N1
CSC1=NC2(CC(c3cccc(C)c3)c3cc(Cl)c(O)cc3O2)CC(C)(C)N1 (stereo not drawn)
Cc1ccc(F)c(OC2CCN(c3ccc(C(=O)NC4CC4)cn3)CC2)c1
Nc1cccc(CNCc2cccc(-c3ccc(-c4nc5ccc(C(F)(F)F)cc5[nH]4)cc3)c2)c1
CCCCCCCCn1ccc(=N)cc1
CC(C)N1CCCN(C(=O)C2CCN(c3ccc(C(=O)N4CCCC4)cn3)CC2)CC1
COc1ccc2nc(C)cc(Nc3ccc(Oc4ccc5ccccc5c4)c(Cl)c3)c2c1
CCOc1ccc2c(NN=Cc3cccc(Cl)c3)cc(C)nc2c1
Nc1nc(N)c2cc(Sc3ccc4ccccc4c3)ccc2n1
COC(=O)c1ccc2nc(-c3ccc(/C=C/C(=O)NC4CCN(Cc5ccccc5)CC4)cc3)[nH]c2c1
O=C(NC1CC1)c1cnc(N2CCC(OCc3ccccc3)CC2)c(Cl)c1
C[C@@H](COc1ccc(-c2ccccc2)cc1)CON1C(N)=NC(N)=NC1(C)C
Cc1ccc2nc(Nc3ccc(Nc4nc5ccc(C)cc5[nH]4)c(C)c3)[nH]c2c1
Cc1cc(N2CCOCC2)nc2ccc(NC(=O)c3cccc([N+](=O)[O-])c3)cc12
Cc1cc(C2CCN(CCCCNC(=O)c3ccc(NC(=O)c4ccc(Cl)cc4)cc3)CC2)c(C)cc1OCc1ccncc1
N#Cc1ccc(C=Cc2nccc3c2[nH]c2ccccc23)cc1
Cc1ccc(F)cc1-c1cc(N2CCCN(C(=O)c3ccc(Br)o3)CC2)ncn1
CS(=O)(=O)c1cc2c(Nc3ccc(N4CCOCC4)cc3)c(C(N)=O)cnc2cc1Br
Cc1ccc(Cn2ncc(N3CCC(N)CC3)c(Cl)c2=O)cc1NC(=O)Nc1ccc(-c2ccccc2)cc1
COc1ccc(C=C2SC(=O)NC2=Nc2ccccc2)c(OC)c1
Cc1nnsc1C(=O)Nc1ccc(-c2ccc(-c3nc4ccccc4[nH]3)s2)cc1
C=CCc1cc(Br)ccc1OCCCON1C(N)=NC(N)=NC1(C)C
CCOc1c(OC)ccc2c1CCN(CCN1CCC(CNC(=O)c3ccc(-c4ccc(C(F)(F)F)cc4)cc3)CC1)C2
C(=N\Nc1nccc2sc(-c3cccnc3)cc12)/c1ccncc1
O=C(C=Cc1ccc(Cl)c(Cl)c1)NCCCCCN1CCCC(CCCNS(=O)(=O)c2ccc(Br)cc2)C1 (stereo not drawn)
COc1cc(OCCCN(C)Cc2ccc(OC)c(OC)c2)ccc1NC(=O)c1cccc2c(=O)c3cccc(F)c3[nH]c12
Cc1ccc(NC(=O)NC2CCN(CCCCCNC(=O)[C@@H]3C[C@H]3c3ccc(Cl)c(Cl)c3)CC2)cc1
CN(C)S(=O)(=O)c1cc(-c2ccc3nccc(-c4cccc(S(N)(=O)=O)c4)c3c2)cnc1N
O=S(=O)(c1cc(Cl)ccc1Cl)N1CCCCC(c2ccc(C(F)(F)F)cc2)=N1
Oc1cccc(-c2nc(-c3ccccc3)c(-c3ccc(Oc4ccc(-c5[nH]c(-c6cccc(O)c6)nc5-c5ccccc5)cc4)cc3)[nH]2)c1
